According to PubChem BioAssay AID1458 (National Center for Advancing Translational Sciences (NCATS), 2008):
Hit rate of the full screen: of about 210,000 compounds, about 5,900 (2.8%) were called active. Not shown: some 5% with an inconclusive outcome. Calls follow the shape of the dose curve; as a rule, active = well fitted activation curve with a large enough effect; inconclusive = small, poorly fitted or top-dose-only effect; inactive = no such curve, though single readings can be large or run the other way. Shown is part of a subset that was picked to be rich in actives.

Assay: qHTS Assay for Enhancers of SMN2 Splice Variant Expression; also: nearly all actives have a fitted effect of over 55% in size; as to activity change, positive = activation: % of control where 0% means no effect
Conditions: HEK293 SMN2-luciferase splicing reporter, luminescence, 30-36 h; series mostly up to 46.1 µM; activity change, positive = activation: at the top concentration
In short: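 qHTS luciferase splicing reporter: luminescence rises when SMN2 exon 7 is included in transfected HEK293 cells. Compound exposure lasted 30-36 h at 37C, with 4.5 mM final sodium butyrate as control, followed by a ONE-Glo read.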
Potency is read from the fitted curve at half-maximal effect.

Activity change, positive = activation, inactive:
O=C(CCS(=O)(=O)c1cccc2nsnc12)N1CCN(c2ccccc2F)CC1 -8.49%
COc1ccc(-c2csc(NC(=O)c3ccc(N4C(=O)CCC4=O)cc3)n2)cc1OC -3.03%
CCOC(=O)c1cc(NC(=O)c2cccnc2)cc(C(=O)OCC)c1 12.2%
O=C(Cn1cc(C(=O)c2cccs2)c2ccccc21)NCc1cccs1 25.6%
CC(C)(C)OC(=O)N/N=C/c1ccc(C(=O)O)cc1 10.1%
COc1ccc(-c2noc(CCC(=O)N(C)c3ccccc3C)n2)cc1 -11.4%
COc1cccc2sc(N(CCCN(C)C)C(=O)C(c3ccccc3)c3ccccc3)nc12 -9.4%
COC(=O)c1sccc1NC(=O)c1csc2c1CCCC2 32.6%
CCN(CC)CCNC(=O)Cn1ncc2c3ccccc3n(Cc3ccccc3C)c2c1=O -8.03%
C#CC(C)(CC)NC(=O)Cn1nnc(-c2ccc(OCc3c(F)cccc3Cl)cc2)n1 (stereo not given) -28%
O=S(=O)(Nc1ccccn1)c1ccc(Oc2ccccc2)cc1 6.26%
CC(C)(C)c1cnnn1-c1ccc([N+](=O)[O-])cc1 3.09%
CCCCN1C(=O)c2[nH]nc(-c3ccccc3O)c2C1c1cccc(OCc2ccccc2)c1 (stereo not given) -11.7%
O=c1n(Cc2cccc(C(F)(F)F)c2)c2ccccc2c2nc(-c3ccccc3)nn12 15.6%
COc1ccc(S(=O)(=O)N(C)C)cc1NC(=O)CSc1ncccn1 1.93%
COc1ccc(CCNC(=O)CCCCn2c(=O)c3ccccc3n(Cc3ccccc3)c2=O)cc1OC 3.78%
Cc1cc(C)c(-c2n[nH]c3c2C(c2ccccc2F)N(CCO)C3=O)c(O)c1 (stereo not given) 7.88%
O=C(O)c1ccc(N=NN2CCOCC2)cc1 -3.34% [at 1.84 µM]
COc1ccccc1C(=O)CSc1cccc[n+]1[O-] 4.69%
C/C=C(\C)C(=O)O[C@H]1CC(C)=C2C(=O)C=C(C)C2[C@@H]2OC(=O)[C@@](C)(OC(=O)C=C(C)C)C21 (stereo not given in full) 17.7%
CCOC(=O)C1CCCN(C(=O)Cn2ncc3c(C)n(Cc4ccc(F)cc4)c(C)c3c2=O)C1 (stereo not given) -22.8%
CC(=O)c1nn(-c2cccc(Br)c2)cc1C(=O)c1cccc2ccccc12 -21.6%
O=c1cc(COc2cccc(C(F)(F)F)c2)nc2sc3c(n12)CCCC3 -3.58%
CCc1ccc(S(=O)(=O)c2nnn3c2nc(NCc2ccccc2OC)c2cc(Cl)ccc23)cc1 1.15%
COc1ccc(NC(=O)NC(C)c2c(-n3cccc3)sc(C)c2C)cc1OC (stereo not given) -12.4%
Cc1cc(Nc2ccccc2)n(CCC#N)n1 -1.03%
O=C(NCc1cccnc1)c1cccc(-c2cc3ccccc3oc2=O)c1 -47.8%
Cc1ccc(C(=O)COc2cccc(NC(=O)c3ccco3)c2)cc1 -40.6%
CC(=O)Cc1nsc(NC(=O)c2csc3c2CCCC3)n1 4.95%
COc1ccc(/C=C2\NC(=O)[C@@H]3Cc4ccccc4CN3C2=O)cc1 4.1%
CCCC(=O)Nc1ccc(NC(=O)c2sc3ccccc3c2Cl)cc1 7.87%
CCOC(=O)c1ccc(NC(=O)C2CC(=O)NC(=Nc3ccc(C)c(C)c3)S2)cc1 (stereo not given) -9.52%
CCOc1ccc(NC(=O)CC2C(=O)N(c3cccc(OC)c3)C(=O)N2C2CCCCC2)cc1 (stereo not given) -1.25%
FC(F)(F)c1cnc(Oc2ccccc2-c2nnc(-c3ccc(Cl)cc3)o2)c(Cl)c1 -27.6%
Cc1ccc(-c2noc(CC(c3ccccc3)c3ccccc3)n2)cc1 -73.8%
COc1ccccc1-c1nnc(SCC(=O)Nc2cc(C)on2)o1 -3.86%
O=C(Nc1cccc([N+](=O)[O-])c1)c1ccc2c(c1)OCO2 29.6%
CCOC(=O)c1cccc(NC(=O)C(Cc2ccccc2)NS(=O)(=O)c2cccc3nsnc23)c1 (stereo not given) -63.8%
Cc1ccc(C)c(Cn2c(C(=O)O)c(CNCc3cccs3)c3ccccc32)c1 -7.69%
COc1ccc(-c2cc(-c3ccc(F)cc3)nc3c2COc2ccccc2-3)cc1 0.862%
c1ccc(CSc2nnc(-c3ccco3)c(-c3ccco3)n2)cc1 -1.17%
C=C1O[C@@](CO)(n2cnc3c(N)ncnc32)[C@H](O)[C@@H]1O -7.24%
COc1ccc(CNC(=O)CS(=O)Cc2nc(-c3cccc(C)c3)oc2C)cc1 (stereo not given) -5.97%
NC(=O)c1sc(-c2ccsc2)cc1N 14.9%
CC1CCC2(CC1)N=C(c1ccccc1)C(=O)N2CC(=O)Nc1ccc(F)c(Cl)c1 (stereo not given) 6.66%
O=C(COc1ccc(Cl)cc1)Nc1ccc(-c2nc3cc(Cl)ccc3o2)c(O)c1 21.9%
O=C(NCCc1ccccc1)c1ccc(NC2=NC3CS(=O)(=O)CC3S2)cc1 (stereo not given) -12.9%
Cc1ccccc1C(=O)Nc1sc2c(c1C(=O)N1CCC(C)CC1)CCCC2 -1.84%
COc1ccc(-c2nc3c(c(SCC(=O)Nc4ccc(C(=O)O)cc4)n2)Cc2ccccc2O3)cc1 26.4%
COc1ccc(/C=C/C(=O)Nc2ccc3c(c2)OCCO3)cc1OC -4.17%
O=C(/C=C/c1ccco1)Nc1ccc(Oc2ccccc2)cc1 14.3%
O=C(/C=C\c1ccc2c(c1)OCO2)NC1(C(=O)Nc2ccc3c(c2)OCCO3)CCCCC1 3.51%
COc1cc(NC(=O)CN(C)S(=O)(=O)c2ccc3nc(C)sc3c2)cc(OC)c1 -45.1%
CN(C)c1ccnc2sc3c(=O)n(Cc4ccccc4)cnc3c12 -24%
Cc1cc(C)nc(Nc2cc([N+](=O)[O-])ccc2C)n1 -11.5%
Cc1cc(NC(=O)c2ccc(-c3ccc(Cl)cc3)o2)cc(-c2nc3ncccc3o2)c1O -0.868%
CCOc1ccc(C(=O)c2cn(Cc3ccc(F)cc3)c3ccc(F)cc3c2=O)cc1 -2.97%
Cc1ccn2c(Nc3ccc4c(c3)OCCO4)c(-c3ccc(C)s3)nc2c1 17.7%
O=c1oc2ccccc2cc1-c1cn(-c2ccccc2)c(=S)[nH]1 -69.9%
CCCCCn1c(CCCNC(=O)c2ccccc2OC)nc2ccccc21 -46.9%
CSc1ncc(Cl)c(C(=O)Nc2ccc(S(=O)(=O)N3CCCC(C)C3)cc2)n1 (stereo not given) -9.9%
CCc1ccc(-c2nnn(Cc3nc4ccccc4s3)n2)cc1 -8.76%
Cc1ccc2nc(-c3ccccc3)cc(C(=O)O)c2c1 -16.5%
Cc1occc1C(=O)Nc1nnc(-c2ccncc2)s1 33.1%
Cc1ccc(S(=O)(=O)NCCN2CCOCC2)cc1C 38.2%
Cc1cccc(C)c1Nc1nnc(SCC(=O)Nc2sccc2C#N)s1 13.8%
CC(C)c1ccc(NC(=O)CN(C)S(=O)(=O)c2ccc3c(c2)c(=O)n(C)c(=O)n3C)cc1 -0.203%
CC(C)Nc1nnc(SCC(=O)c2c[nH]c3ccccc23)s1 -12.7% [at 1.84 µM]
CC(=O)c1cccc(NC(=O)N2CCCC2C(=O)NCCc2ccccc2)c1 (stereo not given) 12.8%
COc1ccc(NC(=O)C2CCN(c3ccc(Sc4ccc(C)cc4)nn3)CC2)c(OC)c1 -15.5%
CCOC(=O)c1sc2nc(SC)nc(-c3ccccc3)c2c1N -19.5%
CN(Cc1ccccc1)C(=O)c1cn(C)c2ccc(S(=O)(=O)N(C)C3CCCCC3)cc2c1=O -3.3%
N#Cc1nc(/C=C/c2ccc(F)cc2)oc1NCc1ccc(F)cc1 1.53%
O=C(c1ccc2c(c1)N(Cc1ccccc1F)C(=O)c1ccccc1S2(=O)=O)N1CCOCC1 8.82%
Cc1nc2nc(NCc3cccc(Br)c3)[nH]n2c(=O)c1Cc1ccccc1 0.373%
COCCNC(=O)CSc1nc(-c2ccccc2)[nH]c1-c1ccc(C)cc1 -1.93%
CCOc1ccc(Nc2nc(Cl)nc(N3CCN(c4ccc(OC)cc4)CC3)n2)cc1 -50.9%
COc1ccc(Nc2ncc3c(n2)CCN(C(=O)OC(C)(C)C)C3)cc1 19.1%
CC(C)c1ccc(OCC(=O)N(Cc2ccc(N(C)C)cc2)C2CCS(=O)(=O)C2)cc1 (stereo not given) -13.2%
CC1CCCCN1Cc1c(O)ccc2c(=O)c(-c3cccc(Cl)c3)c(C(F)(F)F)oc12 (stereo not given) 0.89%
CCOC(=O)C1CCN(C(=O)CSc2c3c(nc4ccc(Cl)cc24)CCCC3)CC1 -23.6%
Cc1ccc(-c2cc(C(F)(F)F)c(C#N)c(SCC(=O)Nc3ccccc3)n2)cc1 3.98%
COCc1cc(C)nc(SCC(=O)Nc2cccc(C)c2)c1C#N -0.269%

Potency, active:
OC(COc1ccc2ccccc2c1)CN1CCOCC1 (stereo not given) 14.1 µM
c1csc(-c2nc(-c3ccncc3)no2)c1 15.8 µM
COc1cc(/C=N/n2c(C)n[nH]c2=S)ccc1OCc1ccccc1 12.6 µM
COc1ccc2c(c1)CCc1c(C(=O)N3CCCC3)noc1-2 17.8 µM
O=C(c1cccs1)C1C(c2ccc(Br)cc2)NC(=S)NC1(O)C(F)(F)F (stereo not given) 12.6 µM
O=C(OCc1ccc(Br)cc1)c1cccc(-c2nnc(-c3ccccc3)o2)c1 2.24 µM
O=C(Nc1ccc2c(c1)OCCO2)c1cnccn1 12.6 µM
COc1cccc(OCC(=O)Nc2ccccc2C(N)=O)c1 11.2 µM
O=C(Cn1c(=S)nc2ccccn21)N1CCc2ccccc2C1 12.6 µM
COc1cccc(-c2nc3cc(C)ccc3o2)c1 11.2 µM
Cc1[nH]c2ccccc2c1SCC(=O)Nc1nccs1 25.1 µM
Cc1csc(SCC(=O)Nc2sccc2C#N)n1 12.6 µM
CCS(=O)(=O)N1Cc2ccccc2CC1C(=O)Nc1nc2ccc(F)cc2s1 (stereo not given) 14.1 µM
CN(C)S(=O)(=O)c1ccc2oc(SCC(=O)Nc3ccccc3F)nc2c1 11.2 µM
Cc1ccc(-c2nc3ccccc3[nH]2)cc1N 3.16 µM
Cc1ccc(-n2cc3ccc([N+](=O)[O-])cc3n2)cc1 1.26 µM
O=C(Cc1ccc(F)cc1)N/N=C/c1ccc2c(c1)OCO2 12.6 µM
CCSc1nnc(-c2cc3c(s2)-c2ccccc2CC3)o1 15.8 µM
Cn1nnc2cc(C(=O)NCCC3=CCCCC3)ccc21 11.2 µM
COc1ccc(-c2noc(-c3ccc(C)cc3)n2)cc1 17.8 µM
O=c1[nH]c(CCl)nc2cc(-c3ccc(Cl)cc3)sc12 7.08 µM
Cc1ccc2cc3cc(C(=O)N4CCCCCC4)oc3nc2c1 5.01 µM
